About 8,800 targets were measured; listed, in parts, are those with a hit and a random draw of the rest. About 0.5% of all pairs of compound and target were hits.
Tests used:
Experiment in all cases: log2 fold change, soluble protein after heating vs DMSO (PISA); higher = thermal stabilisation; K562 lysate, 10 uM; active = over 0.2 and 3.5 SD of the protein, either way, in both replicates (recomputed)
erlotinib = compound: C#Cc1cccc(Nc2ncnc3cc(OCCOC)c(OCCOC)cc23)c1 [erlotinib]
How it was run: (§1)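 K562 pellets were dounce-homogenised in PBS pH 7.4 containing 1 mM MgCl2, and the crude extract, at 1 mg/mL protein, was exposed to 10 μM compound for 30 min. Aliquots were heated for 3 min across 48°C-58°C, pooled, brought to 0.5% NP-40 at 4°C and spun at 21,000xg for 90 min, with the supernatant taken as soluble protein. TMTpro 16plex LC-MS/MS with equalised channel sums quantified that protein. Values are log-two fold changes in thermal stability relative to solvent controls, taken from duplicates.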

[1] = compound: C/C(=N\NC(=O)C1=CC(=CC=C1)S(=O)(=O)N2CCOCC2)/C3=C(C=CC(=C3)Cl)O
How it was run: as §1

[2] = compound: C1=CC(=CC=C1C2=NC3=C(N2)C=C(C=C3)C(=O)N)OC4=CC=C(C=C4)Cl
How it was run: as §1

[3] = compound: C1=CC2=C(C=CC(=C2)/C=C\3/C(=O)NC(=NCC4=CC=CS4)S3)N=C1
How it was run: as §1

[4] = compound: C1=CC2=NC=CN=C2C=C1/C=C/3\C(=O)NC(=O)S3
How it was run: as §1

[5] = compound: C1=CC=C(C=C1)C2=NC(=C(N2)C3=CC=NC=C3)C4=CC(=C(C=C4)Cl)O
How it was run: as §1

[6] = compound: C1=CC=C2C(=C1)C3=NNC4=CC=CC(=C43)C2=O
How it was run: as §1

[7] = compound: C1CCN(C1)C(=O)NC2=CC=CC(=C2)NC3=NC=C(C(=N3)NCCC4=CN=CN4)Br
How it was run: as §1

[8] = compound: C1CN(CCC1(CC2=CC=C(C=C2)Cl)N)C3=NC=NC4=C3C=CN4
How it was run: as §1

IRAK-1-4 Inhibitor I = compound: C1COCCN1CCN2C3=CC=CC=C3N=C2NC(=O)C4=CC(=CC=C4)[N+](=O)[O-] [IRAK-1-4 Inhibitor I]
How it was run: as §1

ibrutinib = compound: C=CC(=O)N1CCC[C@@H](n2nc(-c3ccc(Oc4ccccc4)cc3)c3c(N)ncnc32)C1 [ibrutinib]
How it was run: as §1

[9] = compound: CC(=O)c1cnc2ccc(-c3cc(Cl)c(O)c(Cl)c3)nc2c1N[C@H]1CC[C@H](CN(C)C)CC1
How it was run: as §1

ralimetinib = compound: CC(C)(C)Cn1c(N)nc2ccc(-c3[nH]c(C(C)(C)C)nc3-c3ccc(F)cc3)nc21 [ralimetinib]
How it was run: as §1

[10] = compound: CC(C)(O)CC(=O)NCCn1ccc2ncnc(Nc3ccc(Oc4cccc(C(F)(F)F)c4)c(Cl)c3)c21
How it was run: as §1

[11] = compound: CC(C)C1=C2N=C(C=C(N2N=C1)NCC3=CC=CC=C3)NCCCCCCN
How it was run: as §1

[12] = compound: CC1=C(C(CC(=O)N1)C2=CC=C(C=C2)C(F)(F)F)C(=O)NC3=C(C=C4C(=C3)C=NN4)F
How it was run: as §1

[13] = compound: CC1=C(C2=C(C=C1)C(=O)C3=CC=CC=C3N2CCCN)C
How it was run: as §1

[14] = compound: CC1=C(C=C(C=C1)NC(=O)C2=CC(=CC=C2)C(C)(C)C#N)NC3=CC4=C(C=C3)N=CN(C4=O)C
How it was run: as §1

[15] = compound: CC1=C(C=C(C=C1)NC(=O)C2=CC(=CC=C2)N(C)C)NC(=O)C3=CC=C(C=C3)O
How it was run: as §1

[16] = compound: CC1=CC=C(C=C1)SC2=C3C=C(SC3=CN=C2)C(=O)N
How it was run: as §1

Measured: log2 fold change

GAPVD1 isoform 6 (UniProt Q14C86)
inactive: erlotinib 0.01 | [1] 0 | [2] -0.051 | [3] 0.01 | [4] 0.019 | [5] 0 | [6] -0.013 | [7] 0.007 | [8] -0.025 | IRAK-1-4 Inhibitor I -0.015 | ibrutinib 0.005 | [9] 0.003 | ralimetinib 0.031 | [10] -0.004 | [11] -0.018 | [12] 0.028 | [13] 0.008 | [14] 0.003 | [15] 0.011 | [16] 0.018

GEMIN4 (UniProt P57678)
inactive: erlotinib 0.023 | [1] -0.029 | [2] -0.036 | [3] 0.046 | [4] 0.038 | [5] -0.017 | [6] -0.032 | [7] -0.004 | [8] 0.018 | IRAK-1-4 Inhibitor I -0.023 | ibrutinib 0.003 | [9] -0.028 | ralimetinib 0.056 | [10] 0.001 | [11] 0.051 | [12] 0.007 | [13] -0.048 | [14] -0.005 | [15] 0.059 | [16] 0.011

EIF2B4 (UniProt Q9UI10)
inactive: erlotinib 0.066 | [1] -0.063 | [2] -0.027 | [3] -0.178 | [4] -0.02 | [5] -0.121 | [6] 0.105 | [7] -0.009 | [8] 0.07 | IRAK-1-4 Inhibitor I 0.118 | ibrutinib -0.01 | [9] 0.05 | ralimetinib -0.033 | [10] -0.062 | [11] 0.013 | [12] 0.009 | [13] -0.109 | [14] -0.044 | [15] 0.005 | [16] -0.038

DSTN (UniProt P60981)
Sequence of UniProt P60981 (P60981 whole entry, looked up): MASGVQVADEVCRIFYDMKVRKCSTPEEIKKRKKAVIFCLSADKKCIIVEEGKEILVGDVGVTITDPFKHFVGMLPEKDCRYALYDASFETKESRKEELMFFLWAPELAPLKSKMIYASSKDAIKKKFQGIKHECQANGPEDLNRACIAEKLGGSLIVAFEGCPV
inactive: erlotinib -0.038 | [1] -0.027 | [2] -0.007 | [3] 0.014 | [4] 0.013 | [5] 0 | [6] 0.005 | [7] -0.021 | [8] -0.012 | IRAK-1-4 Inhibitor I -0.007 | ibrutinib -0.011 | [9] -0.013 | ralimetinib -0.004 | [10] 0.038 | [11] -0.006 | [12] -0.001 | [13] 0.045 | [14] -0.005 | [15] -0.012 | [16] -0.003

EIF2B3 (UniProt Q9NR50)
inactive: erlotinib 0.01 | [1] 0.029 | [2] -0.019 | [3] -0.009 | [4] 0.024 | [5] 0.001 | [6] -0.003 | [7] 0.014 | [8] 0.018 | IRAK-1-4 Inhibitor I -0.01 | ibrutinib 0.007 | [9] 0.02 | ralimetinib 0.011 | [10] 0.005 | [11] 0.004 | [12] -0.004 | [13] -0.007 | [14] 0.043 | [15] 0.021 | [16] -0.004

EXOC2 (UniProt Q96KP1)
Sequence of UniProt Q96KP1 (Q96KP1 whole entry, looked up): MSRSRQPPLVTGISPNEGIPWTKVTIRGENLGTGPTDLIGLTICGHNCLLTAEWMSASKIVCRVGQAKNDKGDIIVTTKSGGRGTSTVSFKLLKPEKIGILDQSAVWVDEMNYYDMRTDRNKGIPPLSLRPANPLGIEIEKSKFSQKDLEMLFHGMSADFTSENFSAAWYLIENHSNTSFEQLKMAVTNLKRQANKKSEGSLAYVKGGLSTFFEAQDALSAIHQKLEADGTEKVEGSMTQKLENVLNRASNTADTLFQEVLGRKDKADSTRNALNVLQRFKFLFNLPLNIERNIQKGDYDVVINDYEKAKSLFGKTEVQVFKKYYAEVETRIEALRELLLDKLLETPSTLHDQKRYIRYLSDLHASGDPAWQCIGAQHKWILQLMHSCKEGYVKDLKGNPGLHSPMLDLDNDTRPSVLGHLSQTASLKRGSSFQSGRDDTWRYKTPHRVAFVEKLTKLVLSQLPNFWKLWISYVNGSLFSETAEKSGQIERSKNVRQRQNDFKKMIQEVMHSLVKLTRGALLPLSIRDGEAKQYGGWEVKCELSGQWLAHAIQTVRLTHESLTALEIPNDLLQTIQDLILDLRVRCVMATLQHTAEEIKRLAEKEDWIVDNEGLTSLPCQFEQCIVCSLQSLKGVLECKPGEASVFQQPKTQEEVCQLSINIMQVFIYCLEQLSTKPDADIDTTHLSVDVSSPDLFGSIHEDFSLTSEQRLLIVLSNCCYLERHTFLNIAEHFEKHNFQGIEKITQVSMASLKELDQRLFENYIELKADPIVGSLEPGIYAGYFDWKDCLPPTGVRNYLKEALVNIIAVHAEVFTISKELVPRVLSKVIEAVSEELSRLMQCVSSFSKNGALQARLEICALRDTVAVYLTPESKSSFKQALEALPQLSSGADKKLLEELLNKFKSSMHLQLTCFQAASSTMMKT
inactive: erlotinib 0.011 | [1] -0.008 | [2] -0.028 | [3] 0.049 | [4] -0.008 | [5] -0.001 | [6] -0.042 | [7] -0.018 | [8] 0.016 | IRAK-1-4 Inhibitor I 0.009 | ibrutinib 0.014 | [9] 0.003 | ralimetinib 0.049 | [10] -0.027 | [11] -0.022 | [12] 0.01 | [13] -0.019 | [14] 0.016 | [15] 0.032 | [16] 0.004

DUS3L (UniProt Q96G46)
Sequence of UniProt Q96G46 (Q96G46 whole entry, looked up): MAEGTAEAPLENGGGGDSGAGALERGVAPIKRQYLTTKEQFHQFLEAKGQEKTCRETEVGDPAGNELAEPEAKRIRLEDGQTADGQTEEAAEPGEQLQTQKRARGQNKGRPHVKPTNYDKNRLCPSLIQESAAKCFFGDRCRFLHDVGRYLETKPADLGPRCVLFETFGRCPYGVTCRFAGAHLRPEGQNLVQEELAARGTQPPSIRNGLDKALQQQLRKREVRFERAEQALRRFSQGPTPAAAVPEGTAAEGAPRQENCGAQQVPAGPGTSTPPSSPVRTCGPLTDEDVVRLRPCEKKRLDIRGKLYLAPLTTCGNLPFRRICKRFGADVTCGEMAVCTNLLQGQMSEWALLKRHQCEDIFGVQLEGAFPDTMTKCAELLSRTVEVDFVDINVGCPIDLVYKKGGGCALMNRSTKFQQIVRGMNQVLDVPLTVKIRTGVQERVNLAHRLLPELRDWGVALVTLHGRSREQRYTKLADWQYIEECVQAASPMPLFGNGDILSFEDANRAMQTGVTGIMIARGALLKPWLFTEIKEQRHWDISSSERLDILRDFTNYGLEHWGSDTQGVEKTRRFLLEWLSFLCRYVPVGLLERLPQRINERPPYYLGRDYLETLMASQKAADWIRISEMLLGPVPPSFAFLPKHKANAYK
inactive: erlotinib -0.009 | [1] -0.001 | [2] 0.048 | [3] 0.059 | [4] 0.013 | [5] 0.032 | [6] -0.013 | [7] -0.012 | [8] -0.007 | IRAK-1-4 Inhibitor I 0.017 | ibrutinib 0.012 | [9] -0.003 | ralimetinib 0.023 | [10] -0.034 | [11] -0.007 | [12] 0.004 | [13] -0.007 | [14] 0.014 | [15] 0.001 | [16] -0.003

DST (UniProt Q03001)
inactive: erlotinib 0.025 | [1] -0.035 | [2] 0.046 | [3] -0.03 | [4] -0.042 | [5] 0 | [6] -0.16 | [7] -0.046 | [8] 0 | IRAK-1-4 Inhibitor I 0.04 | ibrutinib 0.007 | [9] -0.031 | ralimetinib -0.034 | [10] -0.098 | [11] 0.021 | [12] -0.052 | [13] -0.054 | [14] 0.049 | [15] 0.063 | [16] -0.046

FAM118B (UniProt Q9BPY3)
Sequence of UniProt Q9BPY3 (Q9BPY3 whole entry, looked up): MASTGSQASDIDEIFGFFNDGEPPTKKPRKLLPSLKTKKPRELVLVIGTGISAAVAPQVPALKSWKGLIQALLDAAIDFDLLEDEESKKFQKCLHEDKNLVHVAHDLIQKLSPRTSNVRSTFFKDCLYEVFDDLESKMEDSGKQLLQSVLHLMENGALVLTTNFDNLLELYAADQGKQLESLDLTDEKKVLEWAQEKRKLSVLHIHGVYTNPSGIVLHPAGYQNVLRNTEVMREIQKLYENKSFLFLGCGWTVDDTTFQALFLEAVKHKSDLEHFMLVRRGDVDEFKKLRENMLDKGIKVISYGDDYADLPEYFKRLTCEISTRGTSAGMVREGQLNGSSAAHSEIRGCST
inactive: erlotinib -0.004 | [1] 0.051 | [2] 0.004 | [3] 0.061 | [4] 0.03 | [5] -0.01 | [6] -0.012 | [7] 0.013 | [8] -0.004 | IRAK-1-4 Inhibitor I -0.03 | ibrutinib 0.066 | [9] -0.016 | ralimetinib 0.015 | [10] -0.019 | [11] 0.023 | [12] -0.01 | [13] 0.012 | [14] -0.012 | [15] 0.03 | [16] 0.008

DVL2 (UniProt O14641)
Sequence of UniProt O14641 (O14641 whole entry, looked up): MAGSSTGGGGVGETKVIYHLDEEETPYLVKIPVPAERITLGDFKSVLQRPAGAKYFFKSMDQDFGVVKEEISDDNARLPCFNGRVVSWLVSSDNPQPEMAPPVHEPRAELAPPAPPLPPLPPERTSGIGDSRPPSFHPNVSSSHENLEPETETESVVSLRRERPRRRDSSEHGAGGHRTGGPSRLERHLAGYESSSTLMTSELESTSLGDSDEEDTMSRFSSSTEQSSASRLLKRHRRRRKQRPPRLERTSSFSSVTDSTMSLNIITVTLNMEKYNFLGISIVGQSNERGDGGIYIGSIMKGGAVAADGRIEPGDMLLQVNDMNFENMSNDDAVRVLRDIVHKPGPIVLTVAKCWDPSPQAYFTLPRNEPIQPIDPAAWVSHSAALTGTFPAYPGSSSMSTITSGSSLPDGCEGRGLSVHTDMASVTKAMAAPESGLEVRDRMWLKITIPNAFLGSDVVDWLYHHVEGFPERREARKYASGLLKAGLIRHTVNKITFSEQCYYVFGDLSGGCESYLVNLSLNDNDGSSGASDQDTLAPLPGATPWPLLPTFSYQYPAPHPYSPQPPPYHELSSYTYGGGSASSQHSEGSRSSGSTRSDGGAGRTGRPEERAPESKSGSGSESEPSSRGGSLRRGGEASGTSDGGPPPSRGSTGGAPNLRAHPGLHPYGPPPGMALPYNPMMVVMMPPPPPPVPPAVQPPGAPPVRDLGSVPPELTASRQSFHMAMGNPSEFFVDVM
inactive: erlotinib 0.012 | [1] -0.028 | [2] 0.011 | [3] -0.015 | [4] 0.03 | [5] -0.055 | [6] -0.029 | [7] 0.001 | [8] 0.067 | IRAK-1-4 Inhibitor I -0.073 | ibrutinib -0.032 | [9] 0.085 | ralimetinib 0.022 | [10] 0.032 | [11] -0.019 | [12] 0.028 | [13] -0.056 | [14] -0.072 | [15] 0.045 | [16] 0.11

FTL (UniProt P02792)
inactive: erlotinib -0.14 | [1] -0.599 | [2] -0.077 | [3] -0.027 | [4] -0.006 | [5] 0.11 | [6] 0.012 | [7] -0.063 | [8] -0.034 | IRAK-1-4 Inhibitor I 0.169 | ibrutinib -0.026 | [9] -0.025 | ralimetinib -0.146 | [10] -0.257 | [11] 0.023 | [12] 0.027 | [13] 0.041 | [14] 0.023 | [15] 0.033 | [16] 0.053

GABPB1 (UniProt Q06547)
inactive: erlotinib -0.004 | [1] 0.033 | [2] 0.012 | [3] 0.028 | [4] 0.035 | [5] 0.016 | [6] -0.009 | [7] 0.026 | [8] -0.008 | IRAK-1-4 Inhibitor I -0.042 | ibrutinib -0.106 | [9] -0.012 | ralimetinib 0.021 | [10] 0.014 | [11] 0 | [12] 0.013 | [13] -0.026 | [14] 0.003 | [15] 0.071 | [16] 0.024

FAM114A2 (UniProt Q9NRY5)
inactive: erlotinib -0.039 | [1] -0.068 | [2] 0.141 | [3] -0.028 | [4] -0.1 | [5] -0.052 | [6] 0.02 | [7] -0.045 | [8] -0.104 | IRAK-1-4 Inhibitor I -0.002 | ibrutinib -0.016 | [9] -0.061 | ralimetinib -0.036 | [10] -0.11 | [11] 0.057 | [12] 0.171 | [13] 0.06 | [14] -0.069 | [15] 0.005 | [16] 0.012

FANCI (UniProt Q9NVI1)
Sequence of UniProt Q9NVI1 (Q9NVI1 whole entry, looked up): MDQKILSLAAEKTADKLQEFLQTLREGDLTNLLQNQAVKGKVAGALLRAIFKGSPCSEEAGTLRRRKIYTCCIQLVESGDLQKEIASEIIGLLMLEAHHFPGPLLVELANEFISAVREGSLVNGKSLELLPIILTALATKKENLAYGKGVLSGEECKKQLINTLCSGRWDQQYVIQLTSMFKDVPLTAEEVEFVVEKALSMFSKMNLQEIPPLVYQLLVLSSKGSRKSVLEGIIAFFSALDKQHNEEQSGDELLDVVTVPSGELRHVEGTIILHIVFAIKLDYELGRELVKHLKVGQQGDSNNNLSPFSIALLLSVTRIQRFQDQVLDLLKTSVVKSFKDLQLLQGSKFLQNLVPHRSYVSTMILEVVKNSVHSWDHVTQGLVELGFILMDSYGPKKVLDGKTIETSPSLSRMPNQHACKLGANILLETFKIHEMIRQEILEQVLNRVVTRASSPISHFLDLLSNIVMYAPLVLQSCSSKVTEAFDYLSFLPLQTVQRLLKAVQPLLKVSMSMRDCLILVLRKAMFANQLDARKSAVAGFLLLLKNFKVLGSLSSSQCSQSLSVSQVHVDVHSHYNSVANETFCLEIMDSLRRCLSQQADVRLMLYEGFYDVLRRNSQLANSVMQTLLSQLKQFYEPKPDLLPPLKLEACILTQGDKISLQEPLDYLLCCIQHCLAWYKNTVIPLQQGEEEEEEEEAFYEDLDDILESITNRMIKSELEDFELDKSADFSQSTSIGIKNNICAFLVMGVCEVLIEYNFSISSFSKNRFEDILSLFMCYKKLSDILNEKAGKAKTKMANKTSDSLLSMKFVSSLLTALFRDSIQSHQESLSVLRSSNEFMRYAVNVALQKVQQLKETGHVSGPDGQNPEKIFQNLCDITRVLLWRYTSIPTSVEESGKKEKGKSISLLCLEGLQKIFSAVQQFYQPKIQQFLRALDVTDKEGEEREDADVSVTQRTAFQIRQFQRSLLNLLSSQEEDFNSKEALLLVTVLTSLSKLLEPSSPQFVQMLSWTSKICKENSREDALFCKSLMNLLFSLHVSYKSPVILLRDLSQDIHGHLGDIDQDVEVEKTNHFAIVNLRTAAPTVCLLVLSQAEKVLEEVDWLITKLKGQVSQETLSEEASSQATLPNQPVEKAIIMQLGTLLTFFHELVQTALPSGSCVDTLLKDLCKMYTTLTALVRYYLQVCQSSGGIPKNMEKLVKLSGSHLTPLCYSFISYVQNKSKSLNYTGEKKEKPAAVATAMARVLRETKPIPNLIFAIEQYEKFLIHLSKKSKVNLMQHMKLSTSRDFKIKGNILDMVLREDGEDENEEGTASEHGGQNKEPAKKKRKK
inactive: erlotinib 0.012 | [1] -0.031 | [2] -0.056 | [3] 0.013 | [4] 0.021 | [5] -0.001 | [6] -0.051 | [7] -0.008 | [8] -0.009 | IRAK-1-4 Inhibitor I 0.013 | ibrutinib -0.024 | [9] 0.022 | ralimetinib 0.02 | [10] -0.024 | [11] -0.038 | [12] -0.021 | [13] 0.026 | [14] 0.002 | [15] 0.033 | [16] 0.014

EEF1A1, A0A087WVQ9
inactive: erlotinib 0.029 | [1] -0.049 | [2] 0.054 | [3] -0.069 | [4] -0.016 | [5] -0.035 | [6] -0.072 | [7] -0.019 | [8] -0.001 | IRAK-1-4 Inhibitor I 0.03 | ibrutinib 0.085 | [9] 0.019 | ralimetinib -0.006 | [10] 0.019 | [11] -0.007 | [12] 0.091 | [13] 0 | [14] -0.023 | [15] -0.006 | [16] 0.004

FASTKD5 (UniProt Q7L8L6)
Sequence of UniProt Q7L8L6 (Q7L8L6 whole entry, looked up): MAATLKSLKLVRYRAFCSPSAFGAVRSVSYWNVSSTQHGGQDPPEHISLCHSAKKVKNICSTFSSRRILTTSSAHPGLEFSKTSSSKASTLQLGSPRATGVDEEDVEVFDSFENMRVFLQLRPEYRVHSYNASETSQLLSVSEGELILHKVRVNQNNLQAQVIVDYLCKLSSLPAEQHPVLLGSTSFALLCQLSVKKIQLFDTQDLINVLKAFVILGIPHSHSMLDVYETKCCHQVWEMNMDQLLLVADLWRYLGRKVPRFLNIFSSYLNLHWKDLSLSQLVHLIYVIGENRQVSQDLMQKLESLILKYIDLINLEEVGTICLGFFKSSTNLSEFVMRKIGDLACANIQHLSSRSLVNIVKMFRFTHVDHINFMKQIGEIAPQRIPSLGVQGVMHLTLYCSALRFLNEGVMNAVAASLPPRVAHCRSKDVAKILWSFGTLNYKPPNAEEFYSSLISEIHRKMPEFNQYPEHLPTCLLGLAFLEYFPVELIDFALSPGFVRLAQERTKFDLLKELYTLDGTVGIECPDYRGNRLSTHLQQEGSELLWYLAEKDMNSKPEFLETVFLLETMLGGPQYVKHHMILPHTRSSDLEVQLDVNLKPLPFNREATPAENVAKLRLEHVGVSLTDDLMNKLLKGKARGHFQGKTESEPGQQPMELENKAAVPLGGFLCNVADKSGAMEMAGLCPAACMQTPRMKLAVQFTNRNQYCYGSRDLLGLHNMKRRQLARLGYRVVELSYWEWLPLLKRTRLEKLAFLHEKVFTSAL
inactive: erlotinib 0.061 | [1] 0.019 | [2] -0.054 | [3] 0.023 | [4] 0.013 | [5] -0.014 | [6] -0.066 | [7] -0.047 | [8] 0.013 | IRAK-1-4 Inhibitor I -0.019 | ibrutinib -0.134 | [9] 0.056 | ralimetinib 0.073 | [10] 0.007 | [11] -0.027 | [12] 0.032 | [13] 0.006 | [14] 0.021 | [15] 0.008 | [16] -0.053

Source: the supplement of paper PMC10849652
